In PubChem BioAssay (NCI):
Where “and” joins values, the source holds several entries; their conditions need not be identical. Identical values can stand only once. The panel holds about 83,000 compounds, 20% with a hit somewhere; the sample as a whole holds those more often.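 For each line, cells grew in 96-well plates with the test compound present at a single concentration for 48 hours.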 Calls of active or inactive are those of the source. Rule for the calls: active = growth percent below 10; inactive = the rest.

Tests used:
Assay in all cases: NCI-60 one-dose screen, 48 h (100 = growth as untreated, 0 = no growth, -100 = all killed)
SR leukemia = conditions: 10 µM unless noted
RPMI-8226 leukemia = conditions: 10 µM unless noted
OVCAR-8 ovarian = conditions: 10 µM unless noted
OVCAR-5 ovarian = conditions: 10 µM unless noted
OVCAR-4 ovarian = conditions: 10 µM unless noted
SK-OV-3 ovarian = conditions: 10 µM unless noted
IGROV1 ovarian = conditions: 10 µM unless noted
OVCAR-3 ovarian = conditions: 10 µM unless noted
HS 578T breast = conditions: 10 µM unless noted
NCI/ADR-RES ovarian = conditions: 10 µM unless noted
T-47D breast = conditions: 10 µM unless noted
BT-549 breast = conditions: 10 µM unless noted
MDA-MB-435 melanoma = conditions: 10 µM unless noted
SW-620 colon = conditions: 10 µM unless noted
MCF7 breast = tested on: MCF7 breast
HCC-2998 colon = conditions: 10 µM unless noted
KM12 colon = conditions: 10 µM unless noted
HCT-116 colon = conditions: 10 µM unless noted

Structure (SMILES) | growth (SR leukemia) | growth (RPMI-8226 leukemia) | growth (OVCAR-8 ovarian) | growth (OVCAR-5 ovarian) | growth (OVCAR-4 ovarian) | growth (SK-OV-3 ovarian) | growth (IGROV1 ovarian) | growth (OVCAR-3 ovarian) | growth (HS 578T breast) | growth (NCI/ADR-RES ovarian) | growth (T-47D breast) | growth (BT-549 breast) | growth (MDA-MB-435 melanoma) | growth (SW-620 colon) | growth (MCF7 breast; 10 µM) | growth (HCC-2998 colon) | growth (KM12 colon) | growth (HCT-116 colon) | growth (MCF7 breast; 20 µM)
CN(C)c1ccc(N=Nc2cccc3ccccc23)cc1 | 111% (inactive) | 72.5% (inactive) | 94.8% (inactive) | 107% (inactive) | 81.4% (inactive) | 80.1% (inactive) | 67.2% (inactive) | 84.3% (inactive) | 95% (inactive) | 102% (inactive) | 22.2% (inactive) | 76.8% (inactive) | 98.8% (inactive) | 98.6% (inactive) | 14.2% (inactive) | 69.2% (inactive) | 94.2% (inactive) |  | 
CNc1ccc2c(c1)c1ccccc1n2C | 93.9% (inactive) | 110% (inactive) | 100% (inactive) | 112% (inactive) | 108% (inactive) | 106% (inactive) | 109% (inactive) | 102% (inactive) |  | 102% (inactive) | 91.3% (inactive) | 106% (inactive) | 115% (inactive) | 111% (inactive) | 97.5% (inactive) | 99.4% (inactive) | 104% (inactive) | 107% (inactive) | 
COC(=O)c1nc(=S)[nH]c(C(=O)OC)c1C(=O)c1ccccn1 | -3.79% (active) | 52.8% (inactive) | 20.6% (inactive) | 57.9% (inactive) | 25.3% (inactive) | 63.2% (inactive) | 24.5% (inactive) | 34.5% (inactive) | 70.1% (inactive) | 7.03% (active) | 51.5% (inactive) | 50.3% (inactive) |  | 43.3% (inactive) | 14.6% (inactive) | 45.3% (inactive) | 24.6% (inactive) |  | 
COC(=O)[C@@]12OC[C@]34[C@H]([C@@H](O)[C@@H]1O)[C@@]1(C)[C@H](O)C(=O)C=C(C)[C@@H]1C[C@H]3OC(=O)C(OC(C)=O)[C@@H]24 (stereo partly drawn) | -43% (active) | -69.8% (active) | -18.6% (active) | -11.5% (active) | 3.68% (active) | -9.46% (active) | -58% (active) | -48.4% (active) |  | 16% (inactive) | -20.5% (active) | -53.1% (active) | -81.2% (active) | -38.2% (active) | -19.2% (active) | -75.8% (active) | -57.8% (active) | -54.1% (active) | 
COc1cc(/C=C(/C)C[N+](=O)[O-])ccc1O | 34% (inactive) | 64.3% (inactive) | 94.7% (inactive) | 110% (inactive) | 104% (inactive) | 103% (inactive) | 44.1% (inactive) | 85.4% (inactive) |  | 102% (inactive) | 56.7% (inactive) | 113% (inactive) | 105% (inactive) | 48.9% (inactive) | 16.5% (inactive) | 102% (inactive) | 96.5% (inactive) | 82.7% (inactive) | 
O=C(Nc1ccccc1)Oc1c(Cl)c(Cl)c(Cl)c(Cl)c1Cl | 98.2% (inactive) and 99.2% (inactive) | 95.2% (inactive) | 105% (inactive) and 98% (inactive) | 95.3% (inactive) and 87.5% (inactive) | 111% (inactive) and 91.9% (inactive) | 102% (inactive) and 90.5% (inactive) | 95.2% (inactive) and 96.3% (inactive) | 96.9% (inactive) and 104% (inactive) | 91.6% (inactive) | 103% (inactive) and 96.6% (inactive) | 102% (inactive) and 84.5% (inactive) | 98.7% (inactive) and 88.5% (inactive) |  | 101% (inactive) and 102% (inactive) | 98.1% (inactive) and 91.5% (inactive) | 112% (inactive) and 108% (inactive) |  |  | 
CCC(c1cccc(O)c1)C(CC)c1cccc(O)c1 (stereo not drawn) | 16.5% (inactive) | 31.6% (inactive) | 85.6% (inactive) | 96.3% (inactive) | 67.6% (inactive) | 76.5% (inactive) | 72.4% (inactive) | 77.3% (inactive) | 54.2% (inactive) | 72.1% (inactive) | 53.8% (inactive) | 66% (inactive) |  | 42% (inactive) | 16.8% (inactive) | 67% (inactive) | 36.7% (inactive) | 34.4% (inactive) | 
CCN(CC)CCOc1ccc(-c2nc3cc(Cl)ccc3s2)cc1 | -69.6% (active) | -12.2% (active) | 40.9% (inactive) | -0.127% (active) | 58.5% (inactive) | 59.9% (inactive) | -27.3% (active) | -4.49% (active) | -29.2% (active) | -26.1% (active) | 22% (inactive) | 68% (inactive) | -51.1% (active) | -52.9% (active) | 9.23% (active) | -97.2% (active) | -99.2% (active) |  | 
O=C1C2=C(Nc3cc([N+](=O)[O-])ccc3N2)OC1c1c2ccccc2cc2ccccc12 (stereo not drawn) | 23.5% (inactive) | 15% (inactive) | 47.5% (inactive) | 75.8% (inactive) | 50% (inactive) | 104% (inactive) | 52.3% (inactive) | 69.4% (inactive) |  | 38.3% (inactive) | 47.4% (inactive) | 23.3% (inactive) | 73% (inactive) | 21.8% (inactive) | 22.3% (inactive) | 72.6% (inactive) | 16.7% (inactive) |  | 
N#CC1C(=O)SC2c3ccccc3C(=O)c3ccccc3C12 (stereo not drawn) | 90.1% (inactive) | 94.6% (inactive) | 99% (inactive) | 105% (inactive) | 99.1% (inactive) | 98.2% (inactive) | 110% (inactive) | 109% (inactive) |  | 104% (inactive) | 89% (inactive) | 101% (inactive) |  | 101% (inactive) | 98.9% (inactive) | 102% (inactive) |  |  | 
N[C@H](C(=O)O)[C@@H]1CC(Cl)=NO1 | 21.2% [20 µM] (inactive) | 28.9% [20 µM] (inactive) | 30.3% [20 µM] (inactive) | 28.4% [20 µM] (inactive) | 48.1% [20 µM] (inactive) | 34.1% [20 µM] (inactive) | 10.8% [20 µM] (inactive) | 32.4% [20 µM] (inactive) |  | 28.4% [20 µM] (inactive) | 37.4% [20 µM] (inactive) | 27.3% [20 µM] (inactive) |  | 10.2% [20 µM] (inactive) |  | 34.7% [20 µM] (inactive) | 18.2% [20 µM] (inactive) | 14.1% [20 µM] (inactive) | 12.3% (inactive)
Nc1nc(N)c2c(ccc3c2ccn3Cc2cccc([N+](=O)[O-])c2)n1 | 110% (inactive) | 19.4% (inactive) | -54.4% (active) | -96.9% (active) | -79.2% (active) | -100% (active) | -90% (active) |  | -58.2% (active) | 22.5% (inactive) | -67% (active) | -91.4% (active) | -93.4% (active) | -91.8% (active) | -79.2% (active) | -86% (active) | -92.3% (active) | -84.9% (active) | 
CCCCCC(CCCCC)C(=O)O | 99.7% (inactive) | 97.3% (inactive) | 113% (inactive) | 110% (inactive) | 106% (inactive) | 98.4% (inactive) | 96.3% (inactive) | 118% (inactive) |  | 117% (inactive) | 100% (inactive) |  |  | 110% (inactive) | 100% (inactive) | 119% (inactive) |  | 109% (inactive) | 
Nc1ncnc2c1ncn2C1OC(CO)C(O)C1O (stereo not drawn) | 98.7% (inactive) and 21% (inactive) and 87.3% (inactive) | 101% (inactive) and 77.5% (inactive) and 112% (inactive) | 93.5% (inactive) and 56% (inactive) and 105% (inactive) | 122% (inactive) and 127% (inactive) | 123% (inactive) and 83.8% (inactive) and 91.7% (inactive) | 104% (inactive) and 100% (inactive) | 109% (inactive) and 104% (inactive) |  | 125% (inactive) and 77.9% (inactive) | 110% (inactive) and 72% (inactive) | 109% (inactive) and 9.96% (active) and 90.6% (inactive) | 101% (inactive) and 47.6% (inactive) and 123% (inactive) | 110% (inactive) and 103% (inactive) and 112% (inactive) | 112% (inactive) and 85.1% (inactive) and 106% (inactive) | 107% (inactive) and 10.7% (inactive) and 97% (inactive) | 105% (inactive) and 31.2% (inactive) and 107% (inactive) | 116% (inactive) and 112% (inactive) and 114% (inactive) | 108% (inactive) and 65% (inactive) and 90% (inactive) | 
CCC(CC)COC(=O)c1ccc(O)c(O)c1 | 18.6% (inactive) | 35.1% (inactive) | 59.9% (inactive) | 91.3% (inactive) | 77.2% (inactive) | 67% (inactive) | 37.5% (inactive) |  | 86.8% (inactive) | 57.8% (inactive) | 43.6% (inactive) | 50% (inactive) | 69.8% (inactive) | 80.5% (inactive) | 97.5% (inactive) | 84.4% (inactive) |  |  | 
Oc1c(Cl)c2ccccc2c2ccccc12 | 99.2% (inactive) | 102% (inactive) | 98.4% (inactive) | 129% (inactive) | 98.1% (inactive) | 111% (inactive) | 117% (inactive) | 107% (inactive) |  | 67.6% (inactive) | 122% (inactive) | 95.8% (inactive) | -72% (active) | 111% (inactive) | 98.8% (inactive) | 117% (inactive) | 107% (inactive) |  | 
